This note sets out measurements from PubChem BioAssay (NCATS).

Values joined by “and” are separate entries in the source; they are usually repeats but may differ in a detail not shown here. Equal entries are not always repeated. Results filed as inconclusive are left out. Some compounds were tested as several samples or in several runs, with calls that do not always agree. Active and inactive are the calls of the source. Unless noted, calls follow the shape of the dose curve; as a rule, active = well fitted curve in the direction sought with a large enough effect; inconclusive = small, poorly fitted or top-dose-only effect, or another doubt; inactive = no such curve, though single readings can be large; an effect the other way counts as inactive or inconclusive.

Test [1] is described as follows: qHTS Assay for Identification of Small Molecule Agonists for NFkB Signaling Pathway. (AID 624478). Also: 0% is about no effect. The method, boiled down: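 NFkB-bla ME-180 cells carry a beta-lactamase reporter. They received compound plus TNF alpha at 10 pM final (its EC50) for 5 h at 37 C. Reporter activity was read as 460/530 nm emission ratio after 2 h LiveBLAzer substrate loading.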
On the technique in general: qHTS replaces the single test concentration by a dilution series.

Test [2] is described as follows: Cell Proliferation Assay against the TMD8 Cell Line (AID 651645).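 Also: cells exposed to compound for 48 h before reading.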 The conditions noted are these: TMD8 DLBCL cell line proliferation/viability; at 46.1 µM (top of the series). The procedure, abridged:
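Seed log-phase TMD8 cells in RPMI containing 5% FBS, add compounds at once, incubate 48 hours at 37C. Equilibrate to room temperature, add CellTiter-Glo, read luminescence after 15 minutes and express relative to DMSO and bortezomib controls.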

A short description of test [3]: Cell Proliferation Assay against the HBL1 Cell Line (AID 651646).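 Also: cells exposed to compound for 48 h before reading.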 The note with it: HBL1 DLBCL cells; at 46.1 µM (top of the series). The procedure, abridged:
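HBL1 ABC DLBCL cells, 500/well in RPMI with 5% FBS, treated for 48 h at 37C. Viability read by CellTiter-Glo luminescence, normalized to DMSO as 100% and 9.2 uM bortezomib as 0%.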

The nature of test [4]: Cell Proliferation Assay against the TMD8 Cell Line (Caspase readout at 16 hrs) (AID 651712). Also: potency is read from the fitted curve at half-maximal effect. The procedure, abridged:
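TMD8 cells in RPMI with 5% FBS were treated with compound for 16 h at 37 C, then caspase 3/7 activation was read by Caspase-Glo luminescence. Percent activity was scaled to DMSO (0%) and 9.2 uM bortezomib final (100%).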

Test [5] in a line: Cytotoxicity counterscreen for NFkB agonists and antagonists (AID 624476; also: potency is read from the fitted curve at half-maximal effect). (Counterscreens check selectivity or assay interference.)
Test [6] is described as follows: qHTS Assay for Identification of Small Molecule Antagonists for NFkB Signaling Pathway. (AID 624479; calls by dose curve;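 also: pathway stimulated with TNF alpha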; also: potency is read from the fitted curve at half-maximal effect).
A short description of test [7]: qHTS assay for small molecule agonists of the antioxidant response element (ARE) signaling pathway (AID 651741; active = well fitted activation curve with a large enough effect in the signal ratio; the % refers to the signal ratio; also: potency is read from the fitted curve at half-maximal effect; as to activation: % of control where 0% means no effect). The method, boiled down: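 CellSensor ARE-bla HepG2 cells (2,000/well) carrying ARE-driven beta-lactamase, exposed 16 h at 37 C. LiveBLAzer B/G FRET substrate added for 2 h at room temperature; fluorescence intensity read.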
Test [8] is described as follows: qHTS assay for small molecule activators of the p53 signaling pathway (AID 651743; active = well fitted activation curve with a large enough effect in the signal ratio, not every such curve was filed as active; the % refers to the signal ratio; also: % of control where 0% means no effect). The note with it: HCT-116 p53RE-bla, beta-lactamase FRET ratio, 16 h; stronger effect = higher value. The method, boiled down:
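p53RE-bla HCT-116 cells carrying a beta-lactamase reporter under p53 response elements were exposed to compounds for 16 hours at 37 C. Reporter activity read as fluorescence after 2 hours at room temperature with LiveBLAzer B/G FRET substrate.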

Test [9] is described as follows: qHTS assay for small molecule activators of the nuclear factor-kappa B (NF-kB) signaling pathway (AID 651749; active = well fitted activation curve with a large enough effect in the signal ratio; the % refers to the signal ratio; also: % of control where 0% means no effect). The note with it: NF-kB-bla ME-180 cells, beta-lactamase FRET ratio, 16 h; stronger effect = higher value. The method, boiled down: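 NF-kB-bla ME-180 cells carrying a beta-lactamase reporter under an NF-kB response element, 2,000 cells/well, exposed to compound for 16 hr at 37C; FRET-based beta-lactamase fluorescence read-out of pathway activation.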

The nature of test [10]: qHTS assay for small molecule disruptors of the mitochondrial membrane potential - 1 hr assay (AID 651754; calls by dose curve; also: % is scaled to controls: 0 for no effect and ±100 for the full control effect; nearly all actives have a fitted effect of over 35% in size). The method, boiled down: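 HepG2 cells, attached overnight, were exposed to compound for 1 hr at 37C, then stained 30 min with a potentiometric dye. Ratio of red aggregate (590nm) to green monomer (535nm) fluorescence reports membrane potential; collapse shifts signal toward green.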

The nature of test [11]: qHTS assay for small molecule disruptors of the mitochondrial membrane potential - 5 hr assay (AID 651755; calls by dose curve; also: % is scaled to controls: 0 for no effect and ±100 for the full control effect; nearly all actives have a fitted effect of over 40% in size). The method, boiled down: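 HepG2 cells (2,000/well), attached overnight, exposed to compound 5 hr at 37C, then Mito-MPS dye 30 min. Fluorescence read for monomers (490/535 nm) and aggregates (540/590 nm).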
Test [12] concerns the target Tumor necrosis factor (Homo sapiens) (UniProt P01375). In words: qHTS assay to identify small molecules that stimulate Tumor Necrosis Factor-alpha (TNF-alpha) secretion (AID 651757; active = well fitted curve in the direction sought with a large enough effect in the signal ratio; the % refers to the signal ratio; also: 0% is about no effect). The method, boiled down:
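THP-1 cells (3000/well) exposed to compounds 17 hrs at 37 C. Secreted TNF-alpha detected by HTRF with cryptate- and XL665-labeled anti-TNF-alpha antibodies after 3 hr at room temperature.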

Sequence of Tumor necrosis factor (Homo sapiens) (P01375 whole entry, looked up): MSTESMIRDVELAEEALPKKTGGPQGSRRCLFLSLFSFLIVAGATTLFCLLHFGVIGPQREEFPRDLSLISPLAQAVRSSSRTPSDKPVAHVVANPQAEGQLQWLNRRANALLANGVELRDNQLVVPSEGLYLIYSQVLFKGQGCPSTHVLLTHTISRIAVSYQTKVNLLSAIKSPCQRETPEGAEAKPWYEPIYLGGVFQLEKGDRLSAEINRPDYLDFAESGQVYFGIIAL

Consider `CC(=O)NCCC(=O)N[C@@H](CCC(N)=O)C(=O)N[C@@H](CO)C(=O)N[C@@H](CCC(N)=O)C(=O)N[C@@H](CCC(N)=O)C(=O)N[C@H](C(=O)N[C@@H](Cc1ccccc1)C(=O)N[C@]1(C)CCCCCCC=CCCC[C@@](C)(C(=O)N[C@@H](CCC(N)=O)C(=O)N[C@@H](CC(N)=O)C(N)=O)NC(=O)[C@H](CC(C)C)NC(=O)[C@H](CC(C)C)NC(=O)[C@@H](CCCNC(=N)N)NC(=O)[C@H](Cc2c[nH]c3ccccc23)NC(=O)[C@H](CC(C)C)NC(=O)[C@H](CC(N)=O)NC1=O)[C@H](C)O`, for which, in test [1], the call was inactive. The viability (% of control) in test [2] was determined as 22.4%. Moreover, the viability, percent of control in test [3] was 3.58%. For the same compound, in test [4], the Potency result is “inactive”.
Turning to `Cc1csc(-c2nnc(Nc3ccc(Oc4ncccc4-c4ccnc(N)n4)cc3)c3ccccc23)c1`, the Potency result in [5] was “inactive”. In addition, the call in [1] was inactive. Further, the Potency is 1.06 µM (active) in test [6] and 23.5 µM (active) in test [4]. Besides, in test [2], the viability (% of control) stood at 4.09%. The viability, percent of control in test [3] was determined as 63.2%.
`CC1=C[C@@H]2[C@@H]([C@@H](O)C[C@@]3(C)[C@H]2C[C@@H](C)[C@]3(O)C(=O)CO)[C@@]2(C)Cc3cnn(-c4ccccc4)c3C=C12`: the compound was classed as inactive in [1]. In test [2], the viability (% of control) was found to be 0.486%. In test [3], the viability, percent of control was determined as 2.33%.
Turning to `CC(C)C[C@H](NC(=O)c1cc2ccccc2s1)C(=O)N1CCN(C(=O)[C@H](CO)NS(=O)(=O)c2ccc(Cl)cc2Cl)CC1`, the Potency entry in [5] was “inactive”. Further, the compound was called inactive in [1]. Besides, in [2], the viability (% of control) is -0.483%. Further, the viability, percent of control in test [3] stood at 3.69%.
For `CC(C)n1c(C=C[C@H](O)C[C@H](O)CC(=O)O)c(-c2ccc(F)cc2)c2ccccc21`, the Potency result in test [5], in [6] and in [4] was “inactive” each time. Further, the result in test [1] was inactive.
`COc1nc(C)cnc1NS(=O)(=O)c1cccnc1-c1ccc(-c2nnco2)cc1`: the Potency entry in [5], in test [6] and in test [4] was “inactive” each time. Further, the outcome in test [1] was inactive. In test [2], the viability (% of control) is 116%. Besides, in test [3], the viability, percent of control was determined as 92.3%.
Take `Cc1c(C(=O)Nc2ccc(N3C[C@@H](C)O[C@@H](C)C3)nc2)cccc1-c1ccc(OC(F)(F)F)cc1`: the compound was classed as inactive in test [1]. In addition, in test [2], the viability (% of control) is 48.4%. The viability, percent of control in test [3] amounted to 32.3%.
With `Cc1cc2c(cc1C1(c3ccc(C(=O)O)cn3)CC1)C(C)(C)CCC2(C)C`, in [1], the compound was classed as inactive. The viability (% of control) in test [2] came out at 79.3%. In test [3], the viability, percent of control turned out to be 48.2%. In test [4], the Potency entry was “inactive”.
Regarding `CNC(=O)c1cc(COc2nnc(Nc3ccc(Cl)cc3)c3ccoc23)ccn1`, the Potency in test [6] is 26.6 µM (active). Also, the viability (% of control) in [2] is 39.7%. Besides, in test [3], the viability, percent of control turned out to be 6.77%.
Take `COc1ccc(CCN(C)CCCOc2ccc(S(=O)(=O)c3[nH]c4ccccc4c3C(C)C)cc2)cc1OC`: the compound was classed as inactive in test [1]. In addition, the viability (% of control) in test [2] came to 4.97%. The viability, percent of control in test [3] amounted to 7.05%.
Regarding `CCCCCCCCCCCCCC(=O)N[C@H](CO)[C@H](O)c1ccc([N+](=O)[O-])cc1`, the compound was classed as inactive in test [1]. The Potency in test [6] is 29.8 µM (active). Further, the viability (% of control) in test [2] was 4.37%. Further, the viability, percent of control in test [3] was 21.7%.
In the case of `C[C@@H]1C[C@H]2[C@@H]3CCC4=CC(=O)C=C[C@]4(C)[C@@]3(F)[C@@H](O)C[C@]2(C)[C@@]1(O)C(=O)CO`, the Potency in test [7] was 42.2 µM (active) and inactive. The activation in test [8] was -3.68% (inactive) and -5.63% (inactive); in test [9], -2.02% (inactive) and -1.92% (inactive). Also, the compound was classed as inactive in [10], in [11] and in test [12].
`COC(=O)Nc1ccc(-c2nc(N3CCOCC3)c3cnn(C4CCN(C(=O)OC)CC4)c3n2)cc1`: in test [1], the compound was called inactive. In test [6], the Potency result was “inactive”. Moreover, the viability (% of control) in [2] came out at 32.2%. Besides, in test [3], the viability, percent of control stood at 51.1%.
For `CCOC(=O)[C@@H](N)CCC(=O)N[C@@H](CSCc1ccccc1)C(=O)N[C@@H](C(=O)OCC)c1ccccc1`, the Potency result in test [5] was “inactive”. The viability (% of control) in [2] was found to be 62.4%. For the same compound, the viability, percent of control in test [3] was found to be 89.4%.
For the compound `CN(C)CCCNC(=O)c1ccc(-c2cc(O)c3ncccc3c2)cc1`, the compound was called inactive in test [1]. For the same compound, the Potency result in test [6] is “inactive”. The viability (% of control) in test [2] stood at 2.8%. For the same compound, in [3], the viability, percent of control was 31%.
As to `Cc1cccc(Nc2nc(N[C@@H]3CCCC[C@H]3N)ncc2C(N)=O)c1`, the Potency entry in [5] was “inactive”. In addition, the outcome in test [1] was inactive. Also, in test [2], the viability (% of control) stood at 2.81%. For the same compound, the viability, percent of control in test [3] worked out at 2.69%.
For the compound `Cc1ccc(C(=O)N(CCCN)[C@@H](c2nc3cc(Cl)ccc3c(=O)n2Cc2ccccc2)C(C)C)cc1`, the Potency in test [5] was 23.5 µM (active). The outcome in test [1] was inactive. Moreover, the viability (% of control) in [2] stood at 0.587%. Also, in [3], the viability, percent of control stood at 1.66%.
`O=C(O)Cc1cccc(OCCCN(Cc2cccc(C(F)(F)F)c2Cl)CC(c2ccccc2)c2ccccc2)c1`: in [5], the Potency was 26.4 µM (active). Also, the viability (% of control) in test [2] worked out at 8.71%. The viability, percent of control in [3] turned out to be 12.9%.
Consider `CN1C(=O)C(Cc2c[nH]c3ccccc23)NC1=S` (stereo unspecified), for which the Potency entry in [5], in [6] and in [4] was “inactive” each time. Also, the outcome in [1] was inactive. Also, the viability (% of control) in test [2] amounted to 80.6%. For the same compound, in test [3], the viability, percent of control turned out to be 98.6%.
For `CC(=O)Nc1cccc(-n2c(=O)n(C3CC3)c(=O)c3c(Nc4ccc(I)cc4F)n(C)c(=O)c(C)c32)c1`, the compound was called inactive in test [1]. The viability (% of control) in test [2] came to 0.993%. Besides, the viability, percent of control in test [3] turned out to be 6.64%.
